Experimental data as given in the supplement of paper PMC6522484.
± gives the standard deviation of the averaged measurements.

Key:
DLD1 [1] = test: cell viability (CellTiter-Glo) relative to plate median (fraction of plate median); higher = more viable cells; details: 5 µM; treatment time 24 h; reporter: 7TFP
Procedure, shortened: (§1)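 Colorectal cancer cell lines stably carrying lentiviral TCF/Wnt firefly luciferase reporters (7TFP or TCF4/Wnt) were plated in 384-well plates and, 24 h later, given library compounds at a final 5 µM for 24 h. Firefly luciferase or CellTiterGlo luminescence was read on parallel plates with a Tecan F500 reader. Each well's signal was normalised to the plate median in webcellHTS2 (additive, without log transformation). Values are the mean of two independent replicates.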

HCT116 = test: as above; details: 5 µM; treatment time 24 h; reporter: TCF4/Wnt
Procedure, shortened: as §1

SW480 [2] = test: as above; details: 5 µM; treatment time 24 h; reporter: 7TFP
Procedure, shortened: as §1

DLD1 [3] = test: TCF/Wnt firefly luciferase reporter signal relative to plate median (fraction of plate median); higher = higher Wnt reporter signal; details: 5 µM; treatment time 24 h; reporter: 7TFP
Procedure, shortened: as §1

SW480 [4] = test: as above; details: 5 µM; treatment time 24 h; reporter: 7TFP
Procedure, shortened: as §1

Compound | cell viability (DLD1 [1]) | cell viability (HCT116) | cell viability (SW480 [2]) | TCF/Wnt firefly luciferase reporter signal (DLD1 [3]) | TCF/Wnt firefly luciferase reporter signal (SW480 [4])
CC(=O)Nc1ccc(OC(=O)c2ccccc2O)cc1 | 0.999 ± 0.016 | 0.989 ± 0.03 | 0.978 ± 0.074 | 1 ± 0.095 | 0.891 ± 0.043
CCCCCCCCCCCCCCCC(=O)OC[C@@H](NC(=O)C(Cl)Cl)[C@H](O)c1ccc([N+](=O)[O-])cc1 | 0.96 ± 0.0042 | 0.996 ± 0.02 | 1.01 | 0.971 ± 0.028 | 1.02 ± 0.052
CC(=O)O[C@@H]1CC(=O)[C@@]2(C)C(CC(=O)[C@]3(C)C2CC[C@@]2(C)[C@H](c4ccoc4)OC(=O)C4OC423)C1(C)C (stereo not given in full) | 1.025 ± 0.0071 | 1.025 ± 0.0071 | 0.981 ± 0.0057 | 0.986 ± 0.12 | 1.05 ± 0.098
Cc1nnc(NS(=O)(=O)c2ccc(N)cc2)s1 | 1.01 ± 0.016 | 1.04 ± 0.028 | 1.01 ± 0.15 | 0.957 ± 0.04 | 0.981 ± 0.056
CCNC(=O)CC[C@H](N)C(=O)O | 1.01 ± 0.021 | 1.03 ± 0.06 | 0.998 ± 0.018 | 1.13 ± 0.11 | 1.05 ± 0.014
COc1ccc(CC(=O)c2ccc(O)cc2O)cc1 | 0.962 ± 0.054 | 0.955 ± 0.14 | 0.995 ± 0.036 | 1.13 ± 0.057 | 1.07 ± 0.078
c1ccc2c(CC3=NCCN3)cccc2c1 | 1.11 ± 0.035 | 1.09 ± 0.028 | 1.09 ± 0.035 | 1.07 ± 0.12 | 0.984 ± 0.11
CCCCC1=NC2(CCCC2)C(=O)N1Cc1ccc(-c2ccccc2-c2nnn[nH]2)cc1 | 0.897 ± 0.099 | 0.939 ± 0.016 | 1 ± 0.083 | 1.01 ± 0.048 | 0.811 ± 0.22
CC(C)CCC[C@@H](C)[C@H]1CC[C@H]2[C@@H]3CC=C4CC(=O)CC[C@]4(C)[C@H]3CC[C@]12C | 1 ± 0.026 | 1.015 ± 0.0071 | 1.03 ± 0.048 | 0.979 ± 0.13 | 0.974 ± 0.19
COc1cc(C)c(C(=O)Oc2cc(C)c(C(=O)O)c(O)c2C)c(OC)c1C | 0.961 ± 0.033 | 1.025 ± 0.0071 | 0.987 ± 0.047 | 0.953 ± 0.034 | 1 ± 0.099
OC[C@@H](O)[C@@H](O[C@@H]1O[C@H](CO)[C@@H](O)[C@H](O)[C@H]1O)[C@H](O)[C@@H](O)CO | 0.959 ± 0.058 | 1.01 ± 0.058 | 1.01 ± 0.03 | 1.08 ± 0.12 | 1.11 ± 0.014
CN(C)CCOc1ccc(/C(=C(/CCCl)c2ccccc2)c2ccccc2)cc1 | 0.947 ± 0.034 | 1.02 ± 0.062 | 0.977 ± 0.047 | 0.962 ± 0.12 | 1.05 ± 0.073
CC(CCC(=O)O)C1CCC2C3CCC4CC(O)CCC4(C)C3C=CC12C (stereo not given) | 1.03 ± 0.021 | 0.943 ± 0.12 | 1.005 ± 0.0071 | 0.902 ± 0.071 | 0.964 ± 0.02
CCN(CCO)CCCC(C)Nc1ccnc2cc(Cl)ccc12 (stereo not given) | 1.05 ± 0.097 | 0.998 ± 0.1 | 0.986 ± 0.0057 | 1.02 ± 0.076 | 1.045 ± 0.0071
O=C(O)C1=CCCNC1 | 1.01 ± 0.061 | 1.01 ± 0.037 | 1 ± 0.013 | 1.13 ± 0.028 | 1.04 ± 0.16
CCCc1ncc(C[n+]2ccccc2C)c(N)n1 | 0.995 ± 0.05 | 0.935 ± 0.059 | 0.972 ± 0.0028 | 0.956 ± 0.057 | 0.987 ± 0.011
COC1(C)CCC2OC2(C)CCC2C1CC2(C)C (stereo not given) | 1.1 ± 0.099 | 0.97 ± 0.02 | 1.08 ± 0.042 | 0.934 ± 0.063 | 1.02 ± 0.044
CC[C@H](C)[C@@H]1NC(=O)[C@H](C)NC1=O [Cyclo(alanylisoleucyl)] | 1.05 ± 0.12 | 1.165 ± 0.0071 | 1.07 ± 0.014 | 1.05 ± 0.028 | 0.992 ± 0.15
O=C(O)C1(C(=O)O)CCC1.[NH2-].[NH2-].[Pt+2] | 1.02 ± 0.059 | 1.08 ± 0.15 | 0.97 ± 0.028 | 1.15 ± 0.099 | 1 ± 0.039
Cc1c(C(=O)O)c(O)cc2c1C(=O)c1c(O)c([C@@H]3O[C@H](CO)[C@@H](O)[C@H](O)[C@H]3O)c(O)c(O)c1C2=O | 0.97 ± 0.032 | 1.01 ± 0.089 | 0.9855 ± 0.0078 | 1.08 ± 0.17 | 1.07 ± 0.14
COc1cc2nc(N(C)CCCNC(=O)C3CCCO3)nc(N)c2cc1OC (stereo not given) | 1.01 ± 0.12 | 0.973 ± 0.053 | 0.985 ± 0.035 | 0.972 ± 0.069 | 0.905 ± 0.053
C[C@H]1[C@@H](O)O[C@@H]2O[C@@]3(C)CC[C@H]4[C@H](C)CC[C@@H]1[C@@]24OO3 | 1.05 ± 0.09 | 0.746 ± 0.12 | 1.24 ± 0.05 | 0.761 ± 0.2 | 1.01 ± 0.052
Nc1[nH]cnc2ncnc1-2 | 1.2 | 1.1 ± 0.071 | 1.82 ± 0.028 | 0.981 ± 0.012 | 1.65 ± 0.26
COc1ccc(C2CNC(=O)C2)cc1OC1CCCC1 (stereo not given) | 0.992 ± 0.011 | 0.989 ± 0.059 | 0.968 ± 0.0099 | 1.04 ± 0.18 | 1.06 ± 0.021
C[C@](N)(Cc1ccc(O)cc1)C(=O)O [alpha-METHYL-L-TYROSINE] | 1.08 ± 0.11 | 1.07 ± 0.078 | 0.944 ± 0.016 | 0.896 ± 0.02 | 0.974 ± 0.11
COC1=CC(=O)C[C@@H](C)[C@]12Oc1c(Cl)c(OC)cc(OC)c1C2=O | 0.937 ± 0.055 | 1.02 ± 0.057 | 0.865 ± 0.038 | 0.929 ± 0.094 | 0.89 ± 0.17
Cc1ccc2c(Cl)cc(Cl)c(O)c2n1 | 1.01 ± 0.021 | 1.01 ± 0.15 | 1.07 | 1.06 ± 0.22 | 1.04 ± 0.067
Cc1c(C)c2c(c(C)c1O)CCC(C)(CCCC(C)CCCC(C)CCCC(C)C)O2 (stereo not drawn) [alpha-TOCHOPHEROL] | 0.963 ± 0.012 | 0.97 ± 0.085 | 1.01 ± 0.017 | 1.07 ± 0.014 | 1.01 ± 0.16
